LAP4 TOR yeast: modulators of LAP4-GFP expression in yeast, primary screen, S. cerevisiae, multiplex flow cytometry, MLPCN library; GFP response vs DMSO, % at 10 µM; AID 2023, 2009; hit rate 0.34% among 320,000; 3 h; median GFP as percent of DMSO wells;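 active = GFP response vs DMSO above a set limit, about the screen mean plus 3 SD, cut at about 150% in these data; inconclusive = under 70 cell events counted for the yeast strain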
Myeloid diff MLP: induction of myeloid progenitor differentiation, primary screen, cell-based, flow cytometry, MLPCN library; hit rate 1% among 360,000; ER-HoxA9 myeloid progenitors, lysozyme-GFP differentiation; calls only at 10 µM; AID 624256, 2012;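 active = normalized GFP-positive differentiation at or above the plate's own cutoff, the solvent-only control mean plus 3 SD; inconclusive = no clear call, values can overlap the other calls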;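 also: cells exposed to compound for four days before flow analysis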
CIT2 TOR yeast: modulators of CIT2-GFP expression in yeast, primary screen, S. cerevisiae, GFP fusion, multiplex flow cytometry, MLPCN library | hit rate 0.065% among 320,000 | AID 2029, 2009 | GFP response vs DMSO, % at 10 µM | S. cerevisiae CIT2-GFP strain, 3 h; 100 means same as DMSO wells;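 active = GFP response relative to DMSO above a set limit, near the screen mean plus 3 SD, cut at about 150% in these data; inconclusive = Fewer than 70 cells measured for a yeast strain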;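 also: ratio of well median GFP fluorescence to mean of DMSO wells on the plate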
RPL19A-GFP yeast: RPL19A-GFP expression modulators in yeast, primary screen, cell-based, S. cerevisiae, multiplex flow cytometry, MLPCN; percent response vs DMSO, % at 10 µM; hit rate 0.3% among 330,000; S. cerevisiae RPL19A-GFP strain, 3 h; active compounds read low;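 active = percent response vs DMSO below 50%; inconclusive = fewer than 70 events counted for the yeast strain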;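 also: median channel GFP fluorescence of the barcoded RPL19A-GFP strain; ratio of sample median GFP to plate DMSO average so 100% = DMSO; lower means less RPL19A-GFP as with rapamycin TOR inhibition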
AGP1-GFP MLPCN: modulators of AGP1-GFP expression in yeast TOR pathway, primary screen, cell-based, multiplex flow cytometry, S. cerevisiae, MLPCN library; AID 2066, 2009; 3 h; GFP as percent of DMSO wells; GFP response vs DMSO, % at 10 µM; hit rate 0.02% among 320,000;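 active = GFP response relative to DMSO above a set limit, near screen average plus 3 SD, cut at about 150% in these data; inconclusive = fewer than 70 cells counted for the yeast strain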;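 also: median GFP channel fluorescence of the gated AGP1 strain per well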
MEP2-GFP yeast: modulators of MEP2-GFP levels in yeast, primary screen, S. cerevisiae, multiplex flow cytometry, MLPCN library; S. cerevisiae MEP2-GFP strain, 3 h; 100% = DMSO control level; GFP response vs DMSO, % at 10 µM; hit rate 0.51% among 330,000;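 active = GFP response versus DMSO above a set limit, roughly screen mean plus 3 SD, cut at about 180% in these data; inconclusive = fewer than 70 cells counted for a yeast strain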;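 also: median GFP fluorescence of the barcode-gated MEP2-GFP cells per well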
Myeloid diff: inducers of myeloid progenitor differentiation, confirmation, cell-based, GFP/Mac1 flow cytometry, cherry pick 01; shares compounds with Myeloid diff MLP; ER-HoxA9 myeloid progenitors, GFP/Mac1 double-positive flow; calls only; hit rate 2% among 2,300; AID 651706, 2012;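 active = share of green or green-and-red cells above 9 and 9% in run 1 or 4 and 3% in run 2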
GFP autofluor: flagged as fluorescent in myeloid differentiation counter-screen; hit rate 7.4% among 2,300; fluorescence response, % (concentration not given with the values); ER-HoxA9 myeloid progenitors, no estrogen, GFP autofluorescence flow cytometry; vehicle wells 0%, positive control 100%; shares compounds with Myeloid diff MLP; AID 651707;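 active = over 5% cells positive for green fluorescent reporter, or over 2% positive for both it and APC stain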;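 also: range taken on the double positive population between DMSO and positive control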
An asterisk follows results filed as active; i = inactive; u = inconclusive; x = no result given; + = active, no number. Compounds with a hit are over-represented: about 1.8% of the library has one in this group of screens.

SMILES | LAP4 TOR yeast | Myeloid diff MLP | CIT2 TOR yeast | RPL19A-GFP yeast | AGP1-GFP MLPCN | MEP2-GFP yeast | Myeloid diff | GFP autofluor
CCC1Nc2ncnc(N3CCc4ccccc4C3)c2N(Cc2ccc(Br)cc2)C1=O (stereo unspecified) | x | i | x | x | x | x | x | x
CCOC(=O)c1oc2ccccc2c1COC(=O)CNC(=O)c1ccccc1OC | 115 | i | 86 | 97 | 96 | 100 | x | x
OC(CNCc1ccccc1)COc1ccccc1 (stereo unspecified) | x | i | x | x | x | x | x | x
COc1cccc(/C=N/Nc2ncnc3c2[nH]c2ccc(C)cc23)c1OC | 111 | i | 101 | 102 | 108 | 96 | x | x
COc1ccccc1/C=C/C=C1\Oc2c(ccc(O)c2CN2CCN(CCO)CC2)C1=O | 99 | i | 105 | 108 | 106 | 110 | i | 0
c1ccc(Cn2nnc3c(N4CCCC4)ncnc32)cc1 | 99 | + | 98 | x | 89 | 99 | i | 0
Cc1nn(-c2ccccc2)c(N2CCCC2)c1/C=N/NC(=S)Nc1ccccc1F | 91 | + | 95 | 102 | 99 | 96 | + | 1
COc1ccc(S(=O)(=O)N2c3ccccc3NC(=O)CC2C)cc1 (stereo unspecified) | 116 | i | 149 | 91 | 113 | 101 | x | x
Cc1cc(C)c(C)c(S(=O)(=O)N2CCC(C(=O)Nc3ccc(S(=O)(=O)N4CCOCC4)cc3)CC2)c1C | 104 | i | 107 | 110 | 101 | 101 | i | 0
O=C1NC2(CCCCC2)C(=O)N1/N=C/c1ccccc1Br | 101 | i | 102 | 94 | 99 | 93 | x | x
CN1C(=S)N(c2cccnc2)C(=O)/C1=C\c1ccc(N(C)C)cc1 | x | + | x | x | x | x | i | 3
O=C(CC1C(=O)NCCN1C(=O)c1ccccc1)Nc1cc(Cl)ccc1Cl (stereo unspecified) | 109 | i | 103 | 101 | 106 | 105 | x | x
CCOC(=O)SC1=N/C(=C\c2ccc(N(C)C)cc2)C(=O)S1 | 130 | i | 98 | 99 | 92 | 118 | i | 1
Cc1ccc(-n2nc3ccc(N)cc3n2)cc1Cl | 104 | i | u | 104 | 21 | 104 | x | x
CCOC(=O)C1CCN(Cc2cc(C(C)C)c(O)c(C(C)C)c2)CC1 | 97 | + | 99 | 98 | 98 | 97 | i | 1
Cc1cc(C)cc(OCC(=O)Nc2ccc3c(c2)OCCO3)c1 | 98 | i | 94 | 94 | 92 | 96 | x | x
O=C(CNc1cccc(S(=O)(=O)N2CCOCC2)c1)Nc1cccc(Br)c1 | 109 | i | 100 | 97 | 113 | 95 | x | x
COc1ccccc1C1C(C(=O)NCc2ccccc2)=C(C)Nc2ncnn21 (stereo unspecified) | 96 | i | 106 | 99 | 101 | 98 | x | x
COc1cccc(-c2csc(N3CCN(CC(=O)NNC(=O)c4ccc(Cl)cc4)CC3)n2)c1 | 95 | i | 94 | 97 | 100 | 100 | i | 0
C=CCN1C(=O)C2(NNc3ccccc3O2)c2ccccc21 (stereo unspecified) | 126 | i | 101 | 105 | x | 124 | i | 95*
COc1ccc(-c2sc3cc(OC)c(OC)cc3c2-c2ccc(O)cc2)cc1 | 105 | i | 88 | 95 | 94 | 98 | i | 0
CSc1ccccc1C(=O)NC1CCCC1 | 99 | i | 96 | 94 | 97 | 94 | i | 0
Cc1cccn2c(=O)c3cc(C#N)c(=NC(=O)c4ccco4)n(Cc4ccco4)c3nc12 | 104 | i | u | 80 | 19 | 135 | x | x
Cc1ccc(C(C(=O)NC2CCCC2)N(C(=O)Cc2cccs2)c2cccc(C)c2C)o1 (stereo unspecified) | u | i | u | u | u | u | i | 0
O=C(CCc1nc(-c2ccc(F)cc2)no1)Nc1cccc(C(=O)NC2CC2)c1 | 101 | i | 87 | 99 | 102 | 103 | x | x
SMILES | LAP4 TOR yeast | Myeloid diff MLP | CIT2 TOR yeast | RPL19A-GFP yeast | AGP1-GFP MLPCN | MEP2-GFP yeast | Myeloid diff | GFP autofluor
COc1ccc(C2=NN(C(N)=S)C(c3ccco3)C2)cc1 (stereo unspecified) | 93 | + | 84 | 95 | 89 | 92 | i | 0
CCCN(C)C1CN(Cc2cn(Cc3ccccc3)nn2)S(=O)(=O)C1 (stereo unspecified) | x | i | x | x | x | x | x | x
Cc1cc(Cl)ccc1NC(=S)N1CCN(Cc2ccc3c(c2)OCO3)CC1 | 102 | + | 100 | 95 | 105 | 103 | i | 0
Cn1ccc2c(N3CCCCCCC3)cc3c(c21)C1CCC3O1 (stereo unspecified) | x | + | x | x | x | x | i | 0
c1ccc(CNCc2ccco2)cc1 | 88 | i | 109 | 108 | 105 | 106 | x | x
CCCOc1ccc(C(=O)NC(=S)N2CCN(c3cc4c(cc3F)c(=O)c(C(=O)O)cn4CC)CC2)cc1 | 97 | + | 107 | 102 | 95 | 105 | i | 3
CCOc1ccccc1NC(=O)Nc1ccc2c(c1)OCO2 | 86 | i | 92 | 121 | 96 | 109 | x | x
O=C(NCCN1CCOCC1)/C(=C/c1ccc(Cl)cc1)NC(=O)c1ccccc1 | 103 | i | 94 | 110 | 96 | 102 | x | x
COC(=O)Cc1ccc(NC(=S)NCCO)cc1 | 107 | i | 96 | 95 | 100 | 96 | x | x
CCCC(=O)C1=C(O)C(C(=O)OC)C(C)(C)CC1=Nc1cccc([N+](=O)[O-])c1 (stereo unspecified) | 88 | i | 92 | 90 | 56 | 110 | x | x
COCCn1c(=NC(=O)/C=C/c2ccccc2Cl)sc2cc(NC(C)=O)ccc21 | 98 | i | 106 | 102 | 97 | 107 | x | x
COc1ccc(C(C)=O)cc1CC1(C)C(=O)Nc2ccc(-c3cccc(C(F)(F)F)c3)cc21 (stereo unspecified) | x | i | x | x | x | x | x | x
CCN(CC)S(=O)(=O)c1ccc2[nH]c(=O)cc(C(=O)Nc3ccc(C)c(S(=O)(=O)N(CC)CC)c3)c2c1 | 90 | i | 103 | 98 | 96 | 101 | x | x
COc1ccc(/C=C/C(O)=C2/C(=O)N(C)C3(C)CC2c2ccccc2O3)cc1 (stereo unspecified) | 97 | + | 97 | 98 | 100 | 101 | + | 0
COc1cccc(OC)c1C(=O)NCC12CC3CC(C1)CC(CNC(=O)c1c(OC)cccc1OC)(C3)C2 | 85 | i | 92 | 101 | 92 | 107 | x | x
Cc1nc(-n2[nH]c3c(c2=O)CCCC3)[nH]c(=O)c1Cc1ccccc1 | 123 | i | 95 | 97 | 98 | 97 | i | 0

Source: PubChem BioAssay
